This passage reports composite z-score and z-score results from PubChem BioAssay.

Active and inactive are the calls of the source. Unless noted, how the calls were made is not given here.

The test system of assay [1] is Wnt5a (protein binding on small-molecule microarray). The assay can be described thus: Wnt5a binders on small-molecule microarray, primary screen, biophysical, 635/667 nm fluorescence (AID 1142).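 Further: fluorescence read at 667 nm with signal to noise per printed feature.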 As to conditions: 635 nm fluorescence, higher = more signal.
The nature of assay [2]: cell viability in Huh7 cells, primary screen, cytotoxicity control for HCV replication inhibitor project, CellTiter-Glo luminescence, basal, 48 h (AID 1143).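 Further: Huh7 hepatoma cells carrying a hepatitis C replication reporter with no stimulus; test concentration not given here.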 As to conditions: Huh7 HCV replicon, higher = more signal, called active from +8 up or from −8 down. Background: ATP-based viability assays read luminescence as a measure of living cells.
Assay [3] can be described thus: P. aeruginosa biofilm formation inhibitors, primary screen, PAO1 strain, BacTiter-Glo luminescence, LB-PBS (AID 1144). As to conditions: 12 h, higher = more signal.
A short description of assay [4]: CREB reporter modulators without forskolin, primary screen, cell-based, PC12, CRE-LacZ reporter, unstimulated (AID 1145). As to conditions: no forskolin, luminescence, 4.5 h, higher = more signal, called active from +8 up or from −8 down.
Assay [5] can be described thus: CREB reporter modulators under forskolin, primary screen, cell-based, PC12, CRE-LacZ reporter, forskolin-stimulated (AID 1146).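 Further: PC12 cells with 6xCRE LacZ reporter stimulated by forskolin 10 µM; beta-galactosidase reporter signal reflecting CREB driven transcription.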 As to conditions: luminescence, 4.5 h, higher = more signal, called active from +8 up or from −8 down.
For assay [6], the target named is Streptavidin (Streptomyces avidinii) (UniProt P22629). Kind of assay: streptavidin binders on small-molecule microarray, primary screen, artefact control for SMM compound annotation, biophysical, 635/667 nm fluorescence (AID 1147).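 Further: signal reflects streptavidin binding to arrayed compounds as a control protein.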 As to conditions: streptavidin binding, higher = more signal.
Sequence of Streptavidin (Streptomyces avidinii) (P22629 whole entry, looked up): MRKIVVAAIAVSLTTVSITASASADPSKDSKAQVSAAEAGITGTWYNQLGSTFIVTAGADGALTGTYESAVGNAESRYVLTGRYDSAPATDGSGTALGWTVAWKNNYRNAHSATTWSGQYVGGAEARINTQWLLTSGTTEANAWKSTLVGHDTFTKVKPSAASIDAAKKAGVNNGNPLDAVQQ
A short description of assay [7]: small-molecule binders of probe aInhba, primary screen, biochemical, small-molecule microarray, 635/667 nm fluorescence (AID 1148).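 Further: score merges 667nm spot fluorescence with signal-to-noise for antibody binding to printed compounds.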 As to conditions: higher = more signal.
The target of assay [8] is Torsin-1A (Homo sapiens) (UniProt O14656). Kind of assay: torsin A binders from cell lysate, primary screen, small-molecule microarray, wild-type, 635/667 nm (AID 1149). As to conditions: COS7 hTOR1A-WT lysate, 635 nm fluorescence, higher = more signal.
Sequence of Torsin-1A (Homo sapiens) (O14656 whole entry, looked up): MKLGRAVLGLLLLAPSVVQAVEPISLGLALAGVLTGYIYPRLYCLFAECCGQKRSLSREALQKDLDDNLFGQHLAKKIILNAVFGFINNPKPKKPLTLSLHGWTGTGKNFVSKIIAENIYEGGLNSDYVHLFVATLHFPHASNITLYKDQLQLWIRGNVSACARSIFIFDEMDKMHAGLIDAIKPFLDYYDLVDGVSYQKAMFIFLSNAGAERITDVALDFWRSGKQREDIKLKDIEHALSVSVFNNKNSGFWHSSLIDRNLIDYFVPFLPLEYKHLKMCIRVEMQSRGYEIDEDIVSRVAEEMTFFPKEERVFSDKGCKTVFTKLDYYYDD
Assay [9] shares this target. Kind of assay: small-molecule binders of mutant TOR1A in lysate, primary screen, cell lysate, small-molecule microarray, COS7 lysate, 635/667 nm fluorescence (AID 1150).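 Further: score pools 667 nm emission and signal to noise measuring lysate protein binding.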 As to conditions: COS7 hTOR1A mutant lysate, 635 nm fluorescence, higher = more signal.
The subject of assay [10] is Sonic hedgehog protein (Shh). The assay can be described thus: small-molecule binders of Shh protein, primary screen, biochemical, small-molecule microarray, 635/667 nm fluorescence (AID 1151).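 Further: Shh protein binding to compounds spotted on small-molecule microarray slides; score combines spot fluorescence intensity with signal-to-noise across triplicate slides.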 As to conditions: small-molecule microarray binding, 635 nm fluorescence; higher = more signal.
Assay [11] can be described thus: E. coli DRC41 culture turbidity changes, primary screen, E. coli filamentation inducer project, strain DRC41, OD650, 48 h (AID 1152).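 Further: E. coli MC1000 strain DRC41 lacking acrAB efflux pump and sulA.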 As to conditions: E. coli DRC41 (acrAB sulA), higher = more signal, called active from +8 up or from −8 down.
The nature of assay [12]: small-molecule binders of probe aLefty1, primary screen, biochemical, small-molecule microarray, 635/667 nm fluorescence (AID 1153).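 Further: score merges spot fluorescence with signal-to-noise ratio from the scanned slide images.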 As to conditions: higher = more signal.
The nature of assay [13]: PSAC antagonists in infected red cells, primary screen, cell-based, P. falciparum Indochina, OD700, 1 h (AID 1154). As to conditions: P. falciparum Indochina infected RBC osmotic lysis, higher = more signal, called active from +8 up or from −8 down.
Assay [14] can be described thus: PSAC antagonists in infected red cells, primary screen, cell-based, P. falciparum Indochina, OD700, 2 h (AID 1155).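 Further: lysis reports solute entry through the parasite surface anion channel PSAC; channel blockers reduce lysis of infected cells.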 As to conditions: P. falciparum Indochina infected erythrocytes, osmotic lysis OD700; higher = more signal, called active from +8 up or from −8 down.
The nature of assay [15]: osmotic lysis modulators in infected erythrocytes, primary screen, PSAC antagonist project, cell-based, P. falciparum Indochina, OD700, 3 h (AID 1156). As to conditions: higher = more signal, called active from +8 up or from −8 down.
The nature of assay [16]: PSAC antagonists in infected red cells, primary screen, cell-based, P. falciparum Indochina, OD700, 18 h (AID 1157). As to conditions: P. falciparum Indochina infected erythrocytes, osmotic lysis OD700, 18 h; higher = more signal, called active from +8 up or from −8 down.
Assay [17] can be described thus: modulators of S6 phosphorylation in cells, primary screen, cell-based, A549, cytoblot, luminescence, serum-stimulated (AID 1158).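 Further: serum-stimulated A549 lung adenocarcinoma cells; signal is phosphorylated S6 detected by cytoblot immunostaining with HRP secondary.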 As to conditions: A549 phospho-S6 cytoblot, 5 h, higher = more signal.
Assay [18] concerns the target NADPH oxidase 2 (Homo sapiens) (UniProt P04839). The assay can be described thus: NOX2-dependent H2O2 signal modulators, primary screen, NOX inhibitor project, cell-based, HEK293-NOX2, PMA-stimulated, Amplex Red fluorescence (AID 1159). Further: test concentration not given here. As to conditions: 45 min, higher = more signal, called active from +8 up or from −8 down.
Assay [19] addresses NADPH oxidase 4 (Homo sapiens) (UniProt Q9NPH5). Kind of assay: NOX4-dependent H2O2 signal modulators, primary screen, NOX inhibitor project, cell-based, HEK293-NOX4, tetracycline-induced, Amplex Red fluorescence (AID 1160). As to conditions: 45 min, higher = more signal, called active from +8 up or from −8 down.
The target of assay [20] is NADPH oxidase 5 (Homo sapiens) (UniProt Q96PH1). Kind of assay: NOX5-dependent H2O2 signal modulators, primary screen, NOX inhibitor project, cell-based, HEK293-NOX5, Amplex Red fluorescence (AID 1161). As to conditions: HEK293-NOX5, ionomycin, 45 min, higher = more signal.
Sequence of NADPH oxidase 5 (Homo sapiens) (Q96PH1 whole entry, looked up): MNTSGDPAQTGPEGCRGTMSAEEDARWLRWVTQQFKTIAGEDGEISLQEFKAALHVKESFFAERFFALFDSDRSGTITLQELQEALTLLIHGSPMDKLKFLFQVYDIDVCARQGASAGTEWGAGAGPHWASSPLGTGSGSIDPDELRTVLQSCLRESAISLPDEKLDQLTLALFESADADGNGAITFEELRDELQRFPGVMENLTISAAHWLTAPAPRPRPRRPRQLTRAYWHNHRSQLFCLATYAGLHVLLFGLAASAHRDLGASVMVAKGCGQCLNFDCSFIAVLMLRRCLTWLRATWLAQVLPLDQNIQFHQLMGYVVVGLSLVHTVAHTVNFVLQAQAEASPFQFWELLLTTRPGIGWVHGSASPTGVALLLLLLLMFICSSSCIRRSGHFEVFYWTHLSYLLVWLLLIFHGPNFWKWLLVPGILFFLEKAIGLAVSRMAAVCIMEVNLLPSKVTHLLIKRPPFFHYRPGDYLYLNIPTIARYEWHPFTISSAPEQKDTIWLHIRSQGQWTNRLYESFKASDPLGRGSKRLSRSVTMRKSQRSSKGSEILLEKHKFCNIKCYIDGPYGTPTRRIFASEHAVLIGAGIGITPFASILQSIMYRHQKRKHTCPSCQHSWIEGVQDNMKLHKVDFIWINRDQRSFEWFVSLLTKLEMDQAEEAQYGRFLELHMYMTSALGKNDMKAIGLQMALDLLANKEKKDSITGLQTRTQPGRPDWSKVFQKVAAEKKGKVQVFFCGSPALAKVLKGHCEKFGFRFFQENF

Sequence of NADPH oxidase 2 (Homo sapiens) (P04839 whole entry, looked up): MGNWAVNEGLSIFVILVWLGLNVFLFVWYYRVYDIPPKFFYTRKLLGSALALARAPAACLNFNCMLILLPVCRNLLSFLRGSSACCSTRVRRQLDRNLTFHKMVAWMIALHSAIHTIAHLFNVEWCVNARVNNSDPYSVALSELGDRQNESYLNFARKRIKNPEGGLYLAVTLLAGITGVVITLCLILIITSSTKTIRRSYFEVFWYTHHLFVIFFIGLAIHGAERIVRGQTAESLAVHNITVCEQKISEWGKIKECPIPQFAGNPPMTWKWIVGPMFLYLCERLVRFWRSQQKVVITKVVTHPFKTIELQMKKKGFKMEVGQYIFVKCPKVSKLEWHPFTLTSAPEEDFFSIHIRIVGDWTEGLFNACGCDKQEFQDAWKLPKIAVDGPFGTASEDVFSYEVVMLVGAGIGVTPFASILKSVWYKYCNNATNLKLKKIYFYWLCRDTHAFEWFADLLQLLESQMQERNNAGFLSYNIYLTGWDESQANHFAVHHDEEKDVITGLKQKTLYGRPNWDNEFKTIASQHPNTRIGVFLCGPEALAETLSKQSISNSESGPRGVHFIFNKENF
Sequence of NADPH oxidase 4 (Homo sapiens) (Q9NPH5 whole entry, looked up): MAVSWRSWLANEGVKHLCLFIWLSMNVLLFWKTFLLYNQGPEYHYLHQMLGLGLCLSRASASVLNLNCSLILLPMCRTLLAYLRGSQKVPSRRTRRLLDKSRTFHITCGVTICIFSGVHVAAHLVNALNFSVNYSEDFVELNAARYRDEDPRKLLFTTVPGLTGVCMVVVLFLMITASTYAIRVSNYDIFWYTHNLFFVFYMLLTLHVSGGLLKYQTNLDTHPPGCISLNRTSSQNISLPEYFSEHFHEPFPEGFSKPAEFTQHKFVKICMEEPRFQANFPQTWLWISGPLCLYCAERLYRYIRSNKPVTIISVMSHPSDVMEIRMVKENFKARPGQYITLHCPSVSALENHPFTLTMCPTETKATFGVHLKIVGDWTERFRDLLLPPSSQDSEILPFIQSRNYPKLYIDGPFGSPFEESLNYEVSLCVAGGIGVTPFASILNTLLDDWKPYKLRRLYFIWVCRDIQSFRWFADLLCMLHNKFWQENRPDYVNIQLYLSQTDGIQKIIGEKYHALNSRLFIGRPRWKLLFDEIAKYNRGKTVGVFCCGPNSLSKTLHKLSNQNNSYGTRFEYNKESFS

Take `COC(=O)[C@@]1(Cc2ccccc2)[C@H]2c3cc(C(=O)N(C)C)n(CCc4ccc(O)c(OC)c4)c3C[C@H]2CN1C(=O)c1ccccc1`: the composite z-score in assay [1] is 1.01; in assay [6] it was 0.545; in assay [7], 1.07; in assay [8], 0.0405; in [9] it was 0.212; in [10], -0.0598. In [12], the composite z-score turned out to be 1.11. The z-score in assay [2] was 0.394 (inactive); in assay [3], 0.333 (inactive); in assay [4] it was 0.201 (inactive); in assay [5] it was 0.334 (inactive); in [11], -0.873 (inactive); in assay [13], 0.318 (inactive). For the same compound, the z-score in assay [14] was 0.277 (inactive); in assay [15], -0.692 (inactive); in assay [16], 0.667 (inactive); in assay [17], -0.565; in assay [18] it was 0.0564 (inactive); in assay [19], -0.485 (inactive). The compound further gave a z-score in [20] of -0.207.

For `C=CC1c2cc(O)c(OC)cc2CCN1Cc1cc2c(cc1Br)OCO2` (stereo not given), the composite z-score is -0.158 in assay [1]; -0.361 in [6]; -0.128 in assay [7]; 1.34 in [8]; 0.587 in [9]; 0.672 in assay [10]. In assay [12], this compound yielded a composite z-score of 0.274. In addition, the z-score in [2] was -5.24 (inactive); in assay [3], 0.0937 (inactive); in [4], 0.299 (inactive); in assay [5], 0.962 (inactive); in assay [11], -1.93 (inactive); in [13] it was 15.1 (active). In addition, the z-score is 3.15 (inactive) in [14]; 1.57 (inactive) in [15]; 1.01 (inactive) in [16]; 0.0469 in [17]; -6.22 (inactive) in assay [18]; -3.87 (inactive) in assay [19]. Further, the z-score in assay [20] was -4.16.

`[N-]=[N+]=Nc1ccccc1[C@H]1OC(c2ccc(OCCCO)cc2)=N[C@@]1(CCS(=O)(=O)c1ccccc1)C(=O)NCCN1CCOCC1`: the composite z-score is 1.11 in assay [1]; 0.866 in assay [6]; 0.283 in assay [7]; 0.484 in assay [8]; 1.47 in assay [9]; 0.273 in assay [10]. In assay [12], the composite z-score amounted to 0.458. In addition, the z-score was -1.14 (inactive) in [2]; 1.38 (inactive) in assay [3]; -0.45 (inactive) in assay [4]; -0.5 (inactive) in assay [5]; -0.0631 (inactive) in assay [11]; 28.9 (active) in [13]. For the same compound, the z-score in [14] was 25.6 (active); in [15], 0.931 (inactive); in assay [16] it was 1.8 (inactive); in assay [17], 0.468; in assay [18], -2.18 (inactive); in [19], -0.233 (inactive). In assay [20], this compound displayed a z-score of -1.47.

For the compound `C=C[C@@H](OC)[C@H](OC(=O)Nc1ccc(SC)cc1)c1ccc(O)c(F)c1`, the composite z-score in assay [1] is 0.183; in assay [6], -0.376; in [7], 0.0679; in assay [8], 0.242; in assay [9], 0.679; in [10], 1.14. For the same compound, the composite z-score in [12] worked out at 0.44. Further, the z-score in assay [2] is -1.57 (inactive); in assay [3], -1.04 (inactive); in [4] it was 0.847 (inactive); in assay [5], 0.425 (inactive); in assay [11] it was -1.51 (inactive); in assay [13] it was 24.7 (active). In addition, the z-score in assay [14] was 7.57 (inactive); in [15], 2.98 (inactive); in [16], 1.31 (inactive); in assay [17] it was -0.618; in assay [18], -2.6 (inactive); in [19] it was -2.4 (inactive). Also, the z-score in [20] is -1.26.
